Compounds without any hit were thinned out: in the full panel of roughly 83,000, 20% have a hit.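 Testing used 96-well plates and a 48-hour single-concentration exposure. Example: -40 means 40% of the starting cells died.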 Calls of active or inactive are those of the source. How the source made its calls: active means growth percent below 10; inactive means the rest.
Each compound was assayed on M14 melanoma (assay: NCI-60 one-dose screen, 48 h (100 = growth as untreated, 0 = no growth, -100 = all killed)). Details: 10 µM.
With `COc1ccc(N2N=C(c3ccc4c(c3)OCCO4)CC2c2cccc(NC(=O)CCCNS(=O)(=O)c3ccc(F)cc3)c2)cc1` (centres undefined) the growth was 81.9% (inactive).
For `COc1cc(/C=N/NC(=O)c2ccc3nc(-c4ccc(Cl)cc4)[nH]c3c2)cc(OC)c1OC`, the growth was -28% (active).
In the case of `O=C(N=Nc1c(O)[nH]c2ccc(Br)cc12)c1ccc2nc(-c3ccccc3)[nH]c2c1`, the growth is reported as -85.9% (active).
For `COc1ccccc1[C@H]1C(C(=O)c2ccc(Cl)cc2)C2(N[C@@H]1c1ccccc1)C(=O)Nc1ccc(Cl)cc12` (some centres undefined), the growth was 28.4% (inactive).
In the case of `O=c1cc(-c2ccccc2)oc2cc(OCCCNCc3ccccc3)cc(O)c12`, the growth is reported as -76% (active).
`O=C1Nc2cc(-c3ccc(NC(=O)c4cccs4)cc3)ccc2/C1=C/c1ccc[nH]1` was tested, and the growth was 88.9% (inactive).
For `O=C(c1ccc(O)cc1)C1[C@H](c2ccc(Br)cc2)[C@@H](c2ccccc2)NC12C(=O)Nc1ccccc12` (some centres undefined), the growth was 51.7% (inactive).
In the case of `C=C1CCC2C3(C)COC(c4ccccc4F)OC3CCC2(C)C1C/C=C1/C(=O)OCC1O` (centres undefined), the growth is reported as -54.1% (active).
In the case of `C=C1CCC2C3(C)COC(c4c(F)cccc4F)OC3CCC2(C)C1C/C=C1/C(=O)OCC1O` (centres undefined), the growth is reported as -23.7% (active).
`COc1cccc(/C=C2\N=C(C)N(CCc3ccc(S(N)(=O)=O)cc3)C2=O)c1` was tested, and the growth was 100% (inactive).
With `C=C1CCC2C3(C)COC(c4cccc(F)c4)OC3CCC2(C)C1CC(O)C1=CCOC1=O` (centres undefined) the growth was 61.1% (inactive).
`Cn1cc(-c2cc(N)n3nc(-c4c[nH]c5ccc(Br)cc45)cc3n2)c2cccnc21` was tested, and the growth was -85.8% (active).
`C=C1CCC2C3(C)COC(c4c(F)cccc4F)OC3CCC2(C)C1CC(O)C1=CCOC1=O` (centres undefined) was tested, and the growth was 53.9% (inactive).
With `Brc1ccc(/C=C/c2n(Cc3ccc4ccccc4c3)c3ccccc3[n+]2Cc2ccc3ccccc3c2)cc1` the growth was -31.7% (active).
With `O=C(Nc1ccc(I)cc1)Nc1nc2ccc([N+](=O)[O-])cc2s1` the growth was -100% (active).
In the case of `O=C(N/N=C/c1ccc(B(O)O)o1)c1[nH]c2ccc(Br)cc2c1-c1ccccc1`, the growth is reported as 20.1% (inactive).
In the case of `CONC[C@]1(C)C=C2C(=O)[C@](C)(O)C3(CC3)C(C)=C2[C@H]1O`, the growth is reported as -13.5% (active).
For `O=C(Nc1cccc(-c2cn(-c3ccc4oc(=O)ccc4c3)nn2)c1)Nc1cc(C(F)(F)F)cc(C(F)(F)F)c1`, the growth was 55.5% (inactive).
For `CCCCCCCCCCCCCCCCCCCC(=O)NCCc1c[nH]c2ccc(OC(=O)CCCC(=O)OCCOOCCOOCCOOCCOOCCOOCCOOCCOOCCOOCCOOCCOOCCOOCCOC)cc12`, the growth was 56.4% (inactive).
With `COc1ccc(/C(C)=N/N=C2C(=O)N(C)c3ccc(Br)cc32)cc1S(N)(=O)=O` the growth was 87.1% (inactive).
With `N#Cc1c(NC(=O)c2ccc(C(F)(F)F)cc2C(F)(F)F)sc2c1CCC(=O)C2` the growth was -50.3% (active).
With `CNCc1cccc2c1OCCCCCC[C@@](C)(O)CC1(CC1)S(=O)(=O)c1ccc(cc1)-c1cnc(N)c(n1)C(=O)N2` the growth was -38.6% (active).
`COc1cc(OC(F)(F)F)ccc1C(=O)Nc1sc2c(c1C#N)CCC(=O)C2` was tested, and the growth was 64.4% (inactive).
`Nc1n[nH]c2cccc(C#Cc3cccc(NC(=O)Nc4cc(C(F)(F)F)cc(C(F)(F)F)c4)c3)c12` was tested, and the growth was -9.94% (active).
In the case of `N#Cc1c(-c2ccc(F)cc2)nc(SCc2ccc([N+](=O)[O-])cc2)nc1N1CCOCC1`, the growth is reported as 87.7% (inactive).
`CC1=N/C(=C\c2ccc(N(C)C)cc2)C(=O)N1CCc1ccc(S(N)(=O)=O)cc1` was tested, and the growth was 97.3% (inactive).
For `CN(CCF)c1ccc(/C=C/C(=O)c2ccc(N)cc2O)cc1`, the growth was 107% (inactive).
In the case of `O=C(c1ccc(Cl)cc1)C1[C@H](c2ccccc2Br)[C@@H](c2ccccc2)NC12C(=O)Nc1ccccc12` (some centres undefined), the growth is reported as 17.1% (inactive).
`O=C(Nc1cc(Cl)cc(Cl)c1)Nc1cc(Cl)cc(Cl)c1` was tested, and the growth was -77.9% (active).
`O=C(c1ccc(O)cc1)C1[C@H](c2ccc(Br)cc2)[C@@H](c2ccccc2)NC12C(=O)Nc1ccc(Br)cc12` (some centres undefined) was tested, and the growth was 14.8% (inactive).
`COc1ccccc1[C@H]1C(C(=O)c2ccc(O)cc2)C2(N[C@@H]1c1ccccc1)C(=O)Nc1ccc(Br)cc12` (some centres undefined) was tested, and the growth was 51.6% (inactive).
In the case of `CN1CCN(c2ccc(C(=O)/C=C/c3ccc(C#N)cc3)cc2)CC1`, the growth is reported as 79.6% (inactive).
With `CC(C)(C)Nc1nc2cc(Cl)c(Cl)cc2nc1S(C)(=O)=O` the growth was 5.68% (active).
`COc1cc(/C=C/C(=O)c2cc(OC)c(OC)c(OC)c2)ccc1Oc1nc(Nc2ccc(F)cc2)nc(N(C)C)n1` was tested, and the growth was -27.5% (active).

— PubChem BioAssay (NCI)
